# PubChem BioAssay AID492950 (Southern Research Specialized Biocontainment Screening …, 2010)
# Entries with a potency or affinity are not part of this list. Unmarked numbers belong to inactive results. How the calls were made is not given here.
# Assay: mammalian cell cytotoxicity, dose response, cytotoxicity control (AID 492950)
# Settings: cytotoxicity counter-screen; series mostly up to 40 µM; viability: at the top concentration
row,Compound,viability [%]
1,CC(/C=N/NC(=O)Cc1cc(=O)[nH][nH]1)=C\c1ccccc1,88.2
2,Cc1ccc(C(=O)Oc2ccc([N+](=O)[O-])cc2)cc1S(=O)(=O)N1CCCCCC1,81.1
3,CC1=NNC(=O)C1Cc1c(Cl)cccc1Cl (stereo unspecified),93.8
4,CCCCc1ccc(NC(=O)CSCc2cc(=O)[nH][nH]2)cc1,99.3
5,O=C(Cc1ccccc1)c1c[nH]c(C(=O)C(Cl)(Cl)Cl)c1,98.5
6,O=C(Cc1cc(=O)[nH][nH]1)N/N=C/c1ccccc1[N+](=O)[O-],92.8
7,Cc1ccccc1-c1nc(CN(C)C(C)c2ccon2)c(C)o1 (stereo unspecified),93.4
8,CCCc1[nH]nc2c1C(c1ccoc1)C(C#N)=C(N)O2 (stereo unspecified),86.2
9,Cc1ccc(SCc2[nH]nc3c2C2(CCSCC2)C(C#N)=C(N)O3)cc1,102
10,O=C(Cc1cc(=O)[nH][nH]1)N/N=C/c1cccc2ccccc12,96
11,Cc1nc2ccccc2c2c1C(=O)N(C)C2=O,104
